Source: PubChem BioAssay
Shown are actives, neighbours in structure and some others; about 2.3% of the full set was active somewhere.
Bim-Mcl-1: inhibitors of Bim peptide binding to Mcl-1, primary screen, biochemical, bead-based flow cytometry, multiplex | Induced myeloid leukemia cell differentiation protein Mcl-1 (Homo sapiens), Q07820 | Bim peptide-Mcl-1 binding | inhibition, % at 10 µM | 190,000 tested, 0.1% active | AID 1009, 2008; in the data active means inhibition above about 40%;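 further: 0% = no compound tracer wells and 100% = peptide blocker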
Target sequence (Q07820 whole entry, looked up): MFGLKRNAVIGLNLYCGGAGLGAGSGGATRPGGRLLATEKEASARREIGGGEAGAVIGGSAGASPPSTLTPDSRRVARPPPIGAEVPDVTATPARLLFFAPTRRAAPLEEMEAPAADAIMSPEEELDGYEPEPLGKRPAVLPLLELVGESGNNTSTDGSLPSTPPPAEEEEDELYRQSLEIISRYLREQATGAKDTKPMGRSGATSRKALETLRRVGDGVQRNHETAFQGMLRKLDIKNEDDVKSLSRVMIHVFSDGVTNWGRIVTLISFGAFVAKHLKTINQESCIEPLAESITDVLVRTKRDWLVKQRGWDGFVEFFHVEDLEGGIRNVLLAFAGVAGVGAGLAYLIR
Mcl1-Bid inh: Mcl-1/Bid binding inhibitors, primary screen, biochemical, TR-FRET, 1536-well; AID 1021, 2008; inhibition, % at 21.7 µM; TR-FRET Mcl-1/Bid-Dy647 peptide binding; 220,000 tested, 0.97% active;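 active means compounds that cut the binding signal by more than half at the single screening dose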;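 further: His-tagged Mcl-1 with europium anti-His antibody binding Bid BH3 peptide; 0% = Mcl-1 plus peptide wells and 100% = peptide-only wells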
MCL1 BIM primary: inhibitors of MCL1 binding to BIM-BH3, primary screen, biochemical, fluorescence polarization. GST-MCL1 / FITC-Bim-BH3 fluorescence polarization. inhibition, % at 10.9 µM. Induced myeloid leukemia cell differentiation protein Mcl-1 (Homo sapiens), Q07820. 320,000 tested, 0.68% active;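 active means inhibition above the mean inhibition of all tested compounds plus 3 SD, set per campaign, cut at about 40% in these data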;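 further: 0% = DMSO wells and 100% = unlabeled Bim-BH3 peptide control; higher means more loss of mP so more displacement of Bim peptide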
GLD-1 TGE inh: GLD-1/TGE RNA complex disruptors, primary screen, biochemical, fluorescence polarization; Female germline-specific tumor suppressor gld-1 (Caenorhabditis elegans), Q17339; purified GLD-1 + fluorescein TGE RNA; inhibition, % at 5.96 µM; 320,000 tested, 0.44% active;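 active means percent inhibition above a per-plate cutoff, the plate mean of test compounds plus 3 SD, cut at about 30% in these data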;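 further: 0% = DMSO wells with GLD-1 and probe and 100% = wells lacking GLD-1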
Bcl-xL primary: inhibitors of human Bcl-xL, primary screen, biochemical, fluorescence polarization, HTS. GST-Bcl-xL / FITC-Bim BH3 peptide fluorescence polarization. inhibition, % at 10.9 µM. 320,000 tested, 0.7% active. AID 2129, 2009;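 active means inhibition above the mean of all tested compounds plus 3 SD, cutoff set per campaign, cut at about 30% in these data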;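 further: 0% = DMSO wells and 100% = unlabeled Bim-BH3 peptide competitor; inhibitors lower millipolarization by displacing the labeled peptide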
Target sequence (Q07817 whole entry, looked up): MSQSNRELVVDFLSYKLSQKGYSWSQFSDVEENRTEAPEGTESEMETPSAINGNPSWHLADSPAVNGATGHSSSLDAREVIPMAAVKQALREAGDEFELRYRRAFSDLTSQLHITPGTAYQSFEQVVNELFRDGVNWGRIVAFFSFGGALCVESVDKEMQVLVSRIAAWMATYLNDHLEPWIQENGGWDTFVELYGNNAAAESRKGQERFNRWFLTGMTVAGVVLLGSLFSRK
Mcl1 Noxa PPI: Mcl-1/Noxa binding inhibitors, primary screen, biochemical, TR-FRET, 1536-well; Induced myeloid leukemia cell differentiation protein Mcl-1 (Homo sapiens), Q07820; TR-FRET Mcl-1/Noxa peptide binding, 2 h; inhibition, % at 21.7 µM; 220,000 tested, 1.5% active; AID 1022, 2008;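 active means compounds that cut the protein-peptide binding signal by more than 50% relative to plate controls in a single-dose test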;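 further: His-tagged Mcl-1 with rhodamine Noxa BH3 peptide and terbium anti-His antibody; 0% = Mcl-1 plus Noxa peptide wells and 100% = peptide-only wells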
BCLXL inh confirm: Bcl-xL inhibitors blocking Bim BH3 binding, confirmation, counter-screen for MCL1 inhibitor project, biochemical, fluorescence polarization. 1,700 tested, 54% active. GST-Bcl-xL / FITC-Bim BH3 peptide FP binding. shares compounds with MCL1 BIM primary. AID 2166, 2009. inhibition, % at 10.9 µM;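 active means inhibition above a cutoff equal to the mean inhibition of all tested compounds plus 3 SD, cut at about 30% in these data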;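 further: 0% = DMSO wells and 100% = unlabeled Bim BH3 control peptide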
MCL1 BIM confirm: inhibitors of MCL1 binding to BIM-BH3, confirmation, biochemical, fluorescence polarization, triplicate. shares compounds with MCL1 BIM primary. GST-MCL1 / FITC-Bim-BH3 fluorescence polarization. inhibition, % at 10.9 µM. 1,700 tested, 61% active. AID 2168, 2009;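 active means inhibition above the average of all tested compounds plus 3 SD, cut at about 40% in these data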;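 further: 0% = DMSO wells and 100% = unlabeled Bim-BH3 control peptide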
An asterisk follows results filed as active; x = no result shown; + = active, no number; ! = not confirmed by another sample.

SMILES	Bim-Mcl-1	Mcl1-Bid inh	MCL1 BIM primary	GLD-1 TGE inh	Bcl-xL primary	Mcl1 Noxa PPI	BCLXL inh confirm	MCL1 BIM confirm
O=C(C[n+]1ccccc1)Nc1ccccc1C(F)(F)F	x	x	-7	2	2	x	x	x
Cn1c(=O)c(=O)n(C)c2cc(S(=O)(=O)N3CCOc4ccccc43)ccc21	x	x	1	5	0	x	x	x
CCCCN(C(=O)NC(=O)Nc1nc2ccc(OC)cc2s1)S(C)(=O)=O	-1	-14	12	-1	13	25	x	x
CC1CCC(NC(=O)CN2CCCN(Cc3ccc(F)cc3Cl)C2=O)CC1 (stereo unspecified)	1	8	6	-6	1	-2	x	x
CCc1oc2ccccc2c1C(=O)c1cc(Br)c(O)c(Br)c1	-4	52*!	62*	3	1	33	4	12
O=C(CSc1nc2ccsc2c(=O)n1Cc1ccccc1)NCC1CCCO1 (stereo unspecified)	-5	-17	5	-3	5	0	x	x
O=C(OCCN1C(=O)c2cccc3c(N4CCOCC4)ccc(c23)C1=O)c1ccccc1Cl	2	-12	-9	19	25	-145	x	x
C/C(=N/NC(=O)c1cc(-c2cccc([N+](=O)[O-])c2)n[nH]1)c1cccc(O)c1	x	-10	-2	-1	-2	5	x	x
CC(=O)Oc1ccc2c(=O)c(Oc3ccccc3)coc2c1OC(C)=O	0	-104	50*	-2	15	26	20	40
CCCCC1=CC2=CC(=O)C(C)(OC(=O)c3ccc(Cl)nc3)C(=O)C2=CO1 (stereo unspecified)	x	x	66*	68*	52*	x	48*	65*
COCCN(C(=O)c1ccc(C)o1)c1c(N)n(CC(C)C)c(=O)[nH]c1=O	x	x	0	-4	2	x	x	x
Cc1ccc(NC(=O)Cn2nc(-c3ccccc3)nc2-c2ccccc2)c(C)c1	-6	-24	-6	8	2	-6	x	x
CC1(C)CC(NS(=O)(=O)c2ccc(S(N)(=O)=O)cc2)CC(C)(C)N1	x	x	118*	89*	97*	x	11	4
O=c1oc2ccccc2nc1/C=C(O)/C=C\c1ccccc1	-3	-6	69*	34*	57*	2	-40	-94
CC(C)Oc1snc(Cl)c1C(N)=O	0	-13	4	1	5	8	x	x
CC1(NC(=O)CCc2nc3sc4c(c3c(=O)[nH]2)CCCC4)CCS(=O)(=O)C1 (stereo unspecified)	x	x	42*	2	11	x	9	44*
CCN(CC)S(=O)(=O)c1ccc(OC)c(NC(=O)Cc2cccs2)c1	-1	-60	40*	-1	7	56*	22	51*
c1ccc(-c2cc3c(N4CCOCC4)ncnc3s2)cc1	-1	9	-2	6	-2	2	x	x
O=C1/C(=C\c2cc([N+](=O)[O-])ccc2O)SC(=S)N1Cc1ccc(Cl)cc1	x	x	66*	47*	76*	x	88*	105*
Cc1[nH]c2ccccc2c1SCC(=O)N1CCCCCC1	-3	-35	7	-1	3	14	x	x
COc1cccc(C2C3CN(C)CC=C3C(C#N)=C(N)C2(C#N)C#N)c1OC (stereo unspecified)	-2	-21	135*	78*	116*	-10	77*	97*
CCN(C(=O)CN1C(=O)CN(C)C1=O)c1cccc2ccccc12	x	x	x	4	x	x	x	x
CC(=O)COc1ccc2c(c1C)O/C(=C\c1ccco1)C2=O	x	x	20	5	14	x	x	x
O=C1C=C(O)c2c(O)cc(O)c(O)c2C1=O	x	x	95*	7	27	x	27	97*
Cc1ccccc1CN(C)Cc1cc(=O)oc2c(C)c(C)ccc12	x	x	64*	-8	3	x	12	7
SMILES	Bim-Mcl-1	Mcl1-Bid inh	MCL1 BIM primary	GLD-1 TGE inh	Bcl-xL primary	Mcl1 Noxa PPI	BCLXL inh confirm	MCL1 BIM confirm
COc1ccc(NC(=O)COc2cccc(C(F)(F)F)c2)cn1	x	x	70*	61*	71*	x	82*	92*
O=C(CCCCCCCC(=O)c1ccccc1)c1ccccc1	-1	-13	-5	1	-9	10	x	x
CN(C)Cc1c(O)ccc2c1O/C(=C\C=C\c1ccccc1)C2=O	x	-38	76*	24	78*	-8	85*	91*
CCN1CCc2c(sc(N)c2C(N)=O)C1	12	-145	64*	23	61*	14	30	34
CC1(C(=O)NNC(=O)c2ccc(=O)oc2)CC1Br (stereo unspecified)	x	-112	58*	29	37*	-53	41*	52*
COc1ccc(N2C3=C(CC4=C2CCCC4=O)C(=O)CCC3)cc1	2	-24	77*	7	75*	26	32*	31
O=C1CCCc2c1sc1nc3n(c(=O)c21)CCCCC3	2	-10	4	-4	4	13	x	x
CCCCC1=CC2=C(c3ccco3)C(=O)C(C)(OC(=O)c3ccc(OC)cc3)C(=O)C2=CN1CCCN(CC)CC (stereo unspecified)	x	-54	53*	34*	49*	9	158*	+
O=C(Nc1ccc([N+](=O)[O-])cc1)c1ccc(S(=O)(=O)N2CCCC2)cc1	x	x	58*	0	3	x	0	8
O=C1NC(=O)/C(=C\c2ccc(O)cc2O)S1	2	-41	50*	-12	31*	95*	94*	133*
O=C1NC(=O)/C(=C\c2ccc(Br)o2)S1	x	x	36	6	17	x	x	x
CC(C)(C)Nc1scc(-c2ccccc2)[n+]1-c1ccccc1	0	4	10	3	3	8	x	x
Cc1cccc(C)c1NC(=O)C(c1ccc([N+](=O)[O-])cc1)N1CCCCC1 (stereo unspecified)	-1	-38	2	2	-5	-14	x	x
Cn1c(=O)c2[nH]c(-c3ccccc3)nc2n(C)c1=O	0	6	x	x	x	1	x	x
